Assay outcomes as filed in PubChem.
Hits are enriched below; roughly 7.5% of the tested compounds scored in any of these assays.
NPC1 promoter act – activators of NPC1 promoter; Huh7 NPC1 promoter luciferase reporter, 24 h; Potency, µM (titrated, usually from 9.22 µM), for the others: at the top dose activation, usual class: activators; actives 2.4% (n = 320,000); AID 485313; also: % of control where 0% means no effect; nearly all actives have a fitted effect of over 60% in size
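Huh7 reporter cells (NPC1 promoter driving luciferase) are dosed with compound for 24 h at 37 °C, 5% CO2; luciferase detection reagent is then added and luminescence measured after 10 min at ambient temperature.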
ELG1 genotox – inducers of genotoxicity in HEK293T ELG1-luciferase cells; HEK293T ELG1-luciferase reporter, luminescence, 16 h; Potency, µM (titrated, usually from 46 µM), without a hit: top-dose activity change, positive = activation, actives largely listed as activators; actives 1.3% (n = 330,000); AID 504466; also: % of control where 0% means no effect; nearly all actives have a fitted effect of over 60% in size
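Genotoxic stress is detected as increased luminescence from luciferase-tagged ELG1 in HEK293T cells, measured with ONE-Glo after a 16 hr treatment at 37 °C.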
FLuc counter – inhibits or activates purified firefly luciferase, miR-21 counter-screen. actives 6.9% (n = 360,000). purified FLuc, Km substrates, luminescence inhibition. Potency, µM (doses to about 57.5 µM), without a hit: top-dose activity change, negative = inhibition, usual class: inhibitors;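 also: plate controls were vehicle for no effect and reference inhibitor for full effect; nearly all actives have a fitted effect of over 55% in size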
Target sequence (P08659 whole entry, looked up): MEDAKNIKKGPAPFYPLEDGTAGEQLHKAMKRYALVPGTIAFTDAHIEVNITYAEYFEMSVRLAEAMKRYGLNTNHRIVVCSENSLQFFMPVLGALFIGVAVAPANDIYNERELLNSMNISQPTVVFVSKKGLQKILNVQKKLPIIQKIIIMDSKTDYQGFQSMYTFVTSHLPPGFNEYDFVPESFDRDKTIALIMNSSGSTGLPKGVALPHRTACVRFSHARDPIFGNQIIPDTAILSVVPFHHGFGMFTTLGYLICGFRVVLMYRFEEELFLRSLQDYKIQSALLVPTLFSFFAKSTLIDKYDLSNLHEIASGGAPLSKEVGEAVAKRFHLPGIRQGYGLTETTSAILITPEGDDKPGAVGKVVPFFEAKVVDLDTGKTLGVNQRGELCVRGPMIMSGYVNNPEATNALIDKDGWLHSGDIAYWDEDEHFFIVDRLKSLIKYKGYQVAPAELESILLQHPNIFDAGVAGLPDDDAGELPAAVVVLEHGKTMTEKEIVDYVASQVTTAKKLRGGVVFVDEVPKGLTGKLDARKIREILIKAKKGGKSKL
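Purified P. pyralis luciferase (10nM final) with 10uM D-luciferin and 10uM ATP (Km levels) in 50mM Tris acetate pH 7.5, 10mM Mg acetate, 0.01% Tween-20, 0.05% BSA; qHTS 6-point titration, ~60 µM downward; luminescence read.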
Rab9 promoter act – Rab9 promoter activation | Huh7 Rab9 promoter-luciferase reporter, luminescence, 24 h | Potency, µM (top dose mostly 9.22 µM), inactives show at the top dose activation, negative = inhibition, usual class: activators | actives 2.8% (n = 320,000) | AID 485297; also: % of control where 0% means no effect; nearly all actives have a fitted effect of over 60% in size
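Luciferase signal after 10 min detection reagent at ambient indicates Rab9 promoter upregulation; stably transfected Huh7 cells were treated 24 h with compound in DMSO at 37 °C, 5% CO2.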
SMN2 splice up – increases expression of the SMN2 splice variant | HEK293 SMN2-luciferase splicing reporter, luminescence, 30-36 h | Potency, µM (top dose mostly 46.1 µM), for the others: top-dose activity change, positive = activation, usual class: activators | actives 2.8% (n = 210,000); also: % of control where 0% means no effect; nearly all actives have a fitted effect of over 55% in size
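HEK293 cells carry an SMN2 […]–luciferase reporter in which exon 7 inclusion puts luciferase in frame. Cells were plated 10-12 h before compound addition, then incubated 30-36 h at 37C. ONE-Glo luminescence was read; sodium butyrate at 4.5 mM final served as control.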
Luc counter – blocks Kinase-Glo luciferase, a counter-screen artifact; Q27757; Kinase-Glo luciferase, ATP luminescence, 8 min; Potency, µM (top dose mostly 38.3 µM), without a hit: top-dose activity change, negative = inhibition, hits mostly inhibitors; actives 0.28% (n = 200,000); AID 1379; also: % is scaled to controls: 0 for no effect and ±100 for the full control effect; nearly all actives have a fitted effect of over 60% in size
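Recombinant Kinase-Glo luciferase, 10 uM ATP (linear range), luciferin; imidazole pH 7.2 / KCl / MgCl2 / Tween / BSA buffer; 8 min RT; luminescence.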
Active calls of the source: *; ? = inconclusive; . = not tested or not shown; [ ] = another dose, or the depositor's remark. Calls follow the shape of the dose curve; as a rule, active = well fitted curve in the direction sought with a large enough effect; inconclusive = small, poorly fitted or top-dose-only effect, or another doubt; inactive = no such curve, though single readings can be large; an effect the other way counts as inactive or inconclusive. Potency is read from the fitted curve at half-maximal effect.

SMILES	NPC1 promoter act	ELG1 genotox	FLuc counter	Rab9 promoter act	SMN2 splice up	Luc counter
CC(=O)c1c(C)[nH]c(C(=O)COC(=O)CCSc2ccccc2)c1C	-1%	0%	4%	-1%	-13%	3%
O=C(O)c1cc(N/N=C/c2ccncc2)ccc1Cl	18%	0%	9.5µM*	20%	.	.
O=C(N/N=C/c1ccc(O)cc1)c1cc(C23CC4CC(CC(C4)C2)C3)[nH]n1	-2%	4%	13µM*	10%	.	.
COc1cc(NC(=O)Cn2cnc(S(=O)(=O)N3CCc4ccccc43)c2)cc(OC)c1OC	0%	-1%[9.26 µM]	0%	-5%	.	.
CCCc1nnc(NC(=O)c2cc(=O)c3cc(C)c(C)cc3o2)s1	.	.	12µM*	.	-3%	.
O=C(/C=C/Sc1ccccc1)c1ccccc1	2%	?	0.43µM*	13%	15%	-16%
COc1cc(C=C2C(=O)c3ccccc3C2=O)ccc1O	1%	2%	3µM*	-7%	.	.
N#Cc1cccc(-c2nnc(SCc3ccccc3C#N)o2)c1	?	?	?	?	?	-4%
Cc1ccn2cc(-c3ccc(NS(=O)(=O)c4ccccc4)cc3)nc2c1	5%	3%	?	12%	-18%	-3%
COC(=O)c1ccccc1NC(=O)c1ccc(-c2ccccc2F)o1	3.2µM*	?	3%	?	5µM*	1%
CC(C)(C)OC(=O)CN1C(=O)S/C(=C\c2ccc(-c3cccc(C(=O)O)c3)o2)C1=O	?	?	15µM*	3.2µM*	.	.
O=C(NCCCn1ccnc1)c1cc(-c2cccs2)on1	?	?	?	3.2µM*	-2%	-1%
Brc1cccc(-c2cnco2)c1	-6%	3%	-1%	-4%	.	2%
O=C(Nc1nnc(-c2ccccc2)s1)c1ccccc1F	2.5µM*	?	11µM*	1.1µM*	.	.
COc1ccc(Oc2c(C(F)(F)F)oc3cc(OCC(=O)O)ccc3c2=O)cc1	-1%	1%	-2%	4%	.	.
O/N=C/c1ccc(OCC(O)COc2ccc(/C=N/O)cc2)cc1	1%	-1%	15µM*	2%	-9%	-3%
CCc1nnc(NC(=O)CCC(=O)N2CCC(Cc3ccccc3)CC2)s1	2%	-5%	1%	-4%	.	.
Cc1ccc(NC(=S)N(CCN(C)C)Cc2cccs2)cc1	-8%	-4%	0%	-2%	-20%	-3%
O=C(Cc1c(F)cccc1Cl)NCC(=O)OCc1ccccc1	4%	5%	0%	0%	.	.
COC(=O)N/N=C/c1cc(C)n(-c2ccc(F)cc2)c1C	0%	?	24µM*	21%	28%	-2%
Cn1c(=O)c2ncn(CC(=O)Nc3nc(-c4ccc(Cl)cc4)cs3)c2n(C)c1=O	1%	3%	4%	-2%	-46%	1%
O=C(Nc1ccc2c(c1)nc1n2CCN(C2CCCCC2)C1)c1ccco1	14%	-2%	-19%	17%	.	.
COc1ccc(C(=O)Nc2nc3nccc(-c4ccccc4)n3n2)cc1	-3%	-3%	9.5µM*	1%	-25%	2%
CCn1c(=O)cc(OCC(=O)N2CCN(c3cccc(Cl)c3)CC2)c2ccccc21	.	.	-14%	.	4%	.
O=C(c1ccc(F)cc1)N1CCC2(CC1)NCCc1[nH]cnc12	-1%	1%	2%	-14%	.	.
CCCCc1cc(=O)oc2cc(C)c3c(C(C)(C)C)coc3c12	.	.	-12%	.	2%	.
COC(=O)c1ccccc1NC(=O)Cn1c(=O)n(CCCC(=O)NCCc2ccc(OC)c(OC)c2)c(=O)c2ccccc21	.	.	-11%	.	0%	.
